Compounds without any hit were thinned out: in the full panel of roughly 79,000, 15% have a hit. Activity calls are given as the source filed them. No stated cut-off is given here; in the data, active means growth inhibition above about 70%; inactive means the rest.

The test can be described thus: NCI Yeast Anticancer Drug Screen. Data for the sgs1 mgt1 strain (AID 161).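 Further: 0% = growth of cultures given vehicle only.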 The note with it: S. cerevisiae sgs1 mgt1 strain, at 50.0 µM, active compounds read high. Put shortly:
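Genetically altered yeast, compound exposure, growth inhibition relative to vehicle.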
For the molecule `CCOC(=O)C(NC(C)=O)C(C)O` (stereo not given), the growth inhibition was 5.05% (inactive). The value for `NC(=O)/C(=N/O)c1ccccc1` was 1.7% (inactive). The value for `CC1CC(C)(C)C(C[NH-])C1[NH-].[Cl][Pt+2][Cl]` (stereo not given) was 34.3% (inactive); that for `NC1C2C3C=CC(C3)C12` (stereo not given) was -5.75% (inactive).

In the case of `CC(=O)Nc1cccc2c(OC(C)=O)cccc12`, the growth inhibition was -19.7% (inactive). `N#Cc1c(-c2ccco2)cc(-c2ccccc2)[nH]c1=O`: the growth inhibition was 18.1% (inactive). The value for `COn1c(-c2ccccc2)nc2c1C(=O)N(C)CN2C` was 7.3% (inactive). Consider `CCCCCC(=O)OCCCCCO`, for which the growth inhibition was 21.5% (inactive). The value for `O=C1CCSC(=S)N1c1ccc(F)cc1F` was 18.4% (inactive). Next, `O=C(Cc1ccccc1)N(c1ccccc1)c1ccccc1`: 13% (inactive).

On to `CCCCN(CCCC)Cc1ccnc(C)c1O`, for which the growth inhibition was -8.5% (inactive). The value for `COc1ccc2nc(NC(=O)Nc3ccc(Cc4ccc(NC(=O)Nc5nc6ccc(OC)cc6s5)cc4)cc3)sc2c1` was -10.3% (inactive). Next, `N#Cc1c(N)nc2c3c1NC(=O)C(C(N)=O)C3c1ccccc1O2` (stereo not given): 5.95% (inactive). As for `C/C(CC(=O)Nc1ccccn1)=N\c1ccccn1`, the growth inhibition was -6.6% (inactive). Regarding `CCc1cc(CSc2ccc(Cl)cc2)ccc1N`, the growth inhibition was 98.8% (active).

For the molecule `C=CCO[Si](OCC=C)(OCC=C)OCC=C`, the growth inhibition was -6.2% (inactive). Next, `CC(=O)c1sc2c(c1OC(=O)c1ccc(Cl)cc1)c(=O)n(-c1ccccc1)c(=S)n2-c1ccccc1`: -11.2% (inactive). The value for `OCC1CC=CCC1` (stereo not given) was -4.35% (inactive); that for `C=CCNCC(O)C(F)(F)C(F)(F)C(F)(F)C(F)(F)C(F)(F)C(F)(F)F` (stereo not given) was 32.1% (inactive); that for `COc1ccc(-n2c(N)c(C#N)c(C#N)c2-c2ccco2)cc1` was -9.3% (inactive). Next, `CCC(=N\NC(=S)NC)/C(C)=N\NC(=S)NC`: -6.5% (inactive).

As for `O=c1c2nn3c(=O)n(-c4ccccc4)c(=O)c3nn2c(=O)n1-c1ccccc1`, the growth inhibition was -14.8% (inactive). Next, `CC(=O)Nc1cccc(O)c1`: 25.1% (inactive); `O=[N+]([O-])c1cccc(NSNc2cccc([N+](=O)[O-])c2)c1`: 25.6% (inactive).

For `CN(C)CC1CCCC(CN(C)C)C1OC(=O)c1ccccc1` (stereo not given), the growth inhibition is 9.25% (inactive). The value for `CCCCOc1cc2c(cc1C(C)c1ccccc1)OCO2` (stereo not given) was -4.05% (inactive); that for `Cc1c(Cl)cccc1NC(=O)C(=O)C(C(=O)c1ccccc1-c1ccccc1)C1OC(=O)c2ccccc21` (stereo not given) was -14.3% (inactive); that for `CCCCCCCCCCCCCCCCC/C(CC)=N/Nc1ccc([N+](=O)[O-])cc1[N+](=O)[O-]` was -24.6% (inactive).

As for `CC(Br)C(=O)c1ccc2ncccc2c1` (stereo not given), the growth inhibition was -7.6% (inactive).

As for `CCN1CCC(O)(c2ccc(Oc3ccc(F)cc3)cc2)C(C(=O)c2ccc(Oc3ccc(F)cc3)cc2)C1` (stereo not given), the growth inhibition is 14.6% (inactive). Next, `O=c1[nH]c(=O)n(CCCCOc2ccccc2)cc1-c1ccccc1`: 19.6% (inactive). The value for `FC(F)(F)c1cccc(C2SCc3nc4ccccc4n32)c1` (stereo not given) was 7.1% (inactive); that for `CCOC(=O)C(=O)Nc1ccc2cc(OC)ccc2c1C#N` was 14.8% (inactive). On to `CCc1nc2c([nH]1)C(=O)c1ccccc1C2=O`, for which the growth inhibition is 44.2% (inactive). Next, `CCOC(=O)C(F)C(C)=O` (stereo not given): 56.2% (inactive). The value for `CN(/N=C/c1ccccn1)C1=NCCCN1` was -23% (inactive); that for `CC(C)CC(N)C(=O)NC(Cc1cc2ccccc2[nH]1)C(=O)O` (stereo not given) was 7.3% (inactive). `N#CC[N+]1(Cc2ccccn2)CCCC1`: the growth inhibition was -13.8% (inactive). The value for `Cc1cccc2c(/C=C/c3ccc(N(C)C)cc3)ccnc12` was -3.95% (inactive).

On to `CC(=O)n1nnc(CC#N)c1-c1ccccc1`, for which the growth inhibition was 2.65% (inactive).

For the origin of these results see PubChem BioAssay (NCI).
